{"source": "ChEMBL document CHEMBL4513216", "about": "“Probing the Open Global Health Chemical Diversity Library for Multistage-Active Starting Points for Next-Generation Antimalarials” (ACS Infect Dis, 2020)", "note": "Screen size: about 69,000 compounds; about 8,600 (12%) showed an effect of 50% or more. This excerpt belongs to a sample that is enriched for strong results.", "data": [{"tested_on": "Plasmodium berghei", "experiment": "Screen against P. berghei liver stage (PbLuc), transformed with Luciferase, at 10uM", "format": "functional, HepG2", "settings": "tested at 10 uM", "units": {"INHIBITION": "%"}, "values": [{"smiles": "CNc1cc(C)nc(C2CN(Cc3cncs3)CCO2)c1", "note": "(centres undefined)", "INHIBITION": 11.1}, {"smiles": "COCCN1CCC2(CC1)CC(NC(=O)CC1CC1)c1ccccc1O2", "note": "(centres undefined)", "INHIBITION": 56.8}, {"smiles": "COC1CCCN(C(=O)NCC(F)F)C1", "note": "(centres undefined)", "INHIBITION": 26.4}, {"smiles": "CN(C)C(=O)N1CC2(CCN(S(=O)(=O)C3CC3)CC2)c2ccccc21", "INHIBITION": 38.2}, {"smiles": "CCNc1ncc(C(=O)NC2CCOCC2)cn1", "INHIBITION": 1.94}, {"smiles": "CNc1nc(CNC(=O)Nc2ccccc2SC)cs1", "INHIBITION": 6.14}, {"smiles": "O=C(CCCn1ccnc1)NC1CCCN(c2ccccc2Cl)C1", "note": "(centres undefined)", "INHIBITION": 88}, {"smiles": "Cn1cc(S(=O)(=O)N(Cc2ccc(F)cc2F)C2CC2)cc1C(N)=O", "INHIBITION": 40.9}, {"smiles": "Cn1cc(N2CC3(CCN(Cc4nccs4)CC3)OCC2=O)cn1", "INHIBITION": 26.3}, {"smiles": "CC(NCc1cccc(NC(=O)C2CCCCC2)c1)c1cnn(C)c1", "note": "(centres undefined)", "INHIBITION": 45.4}, {"smiles": "O=C1CCC(=O)c2oc3ccc(Cl)cc3c2N1", "INHIBITION": 34.2}, {"smiles": "CN(Cc1ccco1)Cc1ccccc1CNC(=O)c1cnccn1", "INHIBITION": 63.3}, {"smiles": "Cc1cccc(NC(=O)C(C)Oc2ccc3c(c2)OCO3)n1", "note": "(centres undefined)", "INHIBITION": 53.7}, {"smiles": "O=C(NCc1cn2c(n1)CN(Cc1nccs1)CC2)C1CCC1", "INHIBITION": 11.4}, {"smiles": "CCc1cc(N2CCC3(CCCNC3=O)C2)nc(N2CCOCC2)n1", "note": "(centres undefined)", "INHIBITION": 70.3}, {"smiles": "CN(Cc1cc(C2CC2)on1)C(=O)C(c1cccnc1)N1CCCC1", "note": "(centres undefined)", "INHIBITION": 48.9}, {"smiles": "CC(C)(C)c1cc(C[C@H]2CNCC[C@H]2CC(=O)Nc2ccccc2)no1", "INHIBITION": 44.4}, {"smiles": "N[C@@H]1c2ccccc2C2(CCN(c3cc(C(F)(F)F)ccn3)CC2)[C@H]1O", "INHIBITION": 58.8}, {"smiles": "CCc1noc(CS(=O)(=O)Cc2ccccc2Cl)n1", "INHIBITION": 52.6}, {"smiles": "N#Cc1cccnc1OC1CCN(C(=O)NCc2ccccc2)CC1", "INHIBITION": 52.6}, {"smiles": "COc1ccc(CN2C[C@@H]3CCCO[C@@H]3[C@H](NS(C)(=O)=O)C2)cc1", "INHIBITION": 2.01}, {"smiles": "Cc1nc(NC2CCS(=O)(=O)CC2)cc(C2CCCNC2)n1", "note": "(centres undefined)", "INHIBITION": 62.2}, {"smiles": "COCCNc1nc2c(c(NCc3ccncc3)n1)CCNCC2", "INHIBITION": -3.19}, {"smiles": "CCN(c1cccc(F)c1)S(=O)(=O)c1cc(C(=O)O)cc2c1CCC2", "INHIBITION": 38.6}, {"smiles": "Cc1cc(C2CCCN(CCCS(N)(=O)=O)C2)n[nH]1", "note": "(centres undefined)", "INHIBITION": 16.8}, {"smiles": "CSCC(=O)N1CCc2c(cnc(C)c2-c2noc(-c3cscn3)n2)C1", "INHIBITION": 16.7}, {"smiles": "O=C1N(CCO)CCCC12CCN(Cc1nnc(C3CC3)o1)C2", "note": "(centres undefined)", "INHIBITION": 61.1}, {"smiles": "Cc1nc(CN2CC[C@@H]3O[C@@H](C(=O)N4CCOCC4)C[C@@H]32)cs1", "INHIBITION": 30.9}, {"smiles": "COC1C[C@@H]2CN(C(=O)c3cc4cccc(F)c4[nH]3)C[C@@H]2C1", "note": "(some centres undefined)", "INHIBITION": -14.379}, {"smiles": "O=S1(=O)C[C@@H]2[C@H](C1)N(Cc1cc(F)cc(Cl)c1)CCN2CCO", "INHIBITION": 58.5}, {"smiles": "Cc1ccc(CN(C)Cc2nc3ccc(F)cc3[nH]2)cn1", "INHIBITION": 44.2}, {"smiles": "CC(C)NC(=O)C1CN(C(=O)COc2ccccc2)CC12CCOCC2", "note": "(centres undefined)", "INHIBITION": 24.1}, {"smiles": "O=C(c1ccc(F)cc1)N1CCN2C[C@H](OCc3ccccn3)C[C@H]2C1", "INHIBITION": -1.71}, {"smiles": "NCC1CCC(C(NC(=O)C2CC2)c2ccccn2)CC1", "note": "(centres undefined)", "INHIBITION": 29.3}, {"smiles": "O=C(c1cscn1)N1CC[C@H]2C[C@H](c3nnc(C4CC4)o3)O[C@@H]2C1", "INHIBITION": 30.3}, {"smiles": "CS(=O)(=O)N1C[C@@H]2CCN(C(=O)c3ccco3)[C@@H]2C1", "INHIBITION": 24.9}, {"smiles": "CN1CCc2c(sc3c2C(=O)NC(C=Cc2ccccc2)N3)C1", "note": "(centres undefined)", "INHIBITION": -45.3}, {"smiles": "Cc1cnn(CCNCc2ccc(C#N)cc2)c1", "INHIBITION": 6.8}, {"smiles": "Cc1oc(-c2nc(C#N)c(NC(C)C)o2)cc1S(=O)(=O)N1CCCCC1", "INHIBITION": 60.1}, {"smiles": "CN(Cc1nc2ccsc2c(=O)[nH]1)C[C@@H]1CCCN2CCCC[C@H]12", "INHIBITION": 68.4}, {"smiles": "Cc1nc(COC[C@@]23CCC[C@@H]2CN(Cc2nccs2)C3)cs1", "INHIBITION": 42.6}, {"smiles": "CNC(=O)c1ccc(-c2ccc(CNS(=O)(=O)N(C)C)cc2)nc1C", "INHIBITION": 8.12}, {"smiles": "COc1ccc2c(c1)OCC(Cc1cnc(N)c(C)c1)C2", "note": "(centres undefined)", "INHIBITION": 55.9}, {"smiles": "O=C(c1ccc[nH]1)N1CCCn2c(CNC3CCC3)nnc2C1", "INHIBITION": 45.7}, {"smiles": "CCn1cc(CN2CCCN(C(=O)c3ccc(C)o3)CC2)cn1", "INHIBITION": 31.3}, {"smiles": "CNC(=O)CCCNCc1c(C)nn(C)c1N(C)C", "INHIBITION": 14.7}, {"smiles": "O=C(NCCc1coc(-c2ccc(F)cc2)n1)NC1CC1", "INHIBITION": 0.914}, {"smiles": "CN(C)c1ncc(-c2cc(C(=O)NCCO)n(CC3CC3)c2)cn1", "INHIBITION": 26.3}, {"smiles": "CCN(CC)C(=O)Cc1csc(C(C)C)n1", "INHIBITION": -4.4}, {"smiles": "CN(C)CCNC(=O)c1noc2c1CN(C(=O)N(C)C)CC2", "INHIBITION": 28.2}, {"smiles": "COCc1ccc(C(=O)N2CCC(c3cc4ncc(C)nc4[nH]3)C2)cc1", "note": "(centres undefined)", "INHIBITION": 20.8}, {"smiles": "COc1ccc(-c2noc(CN3CC(n4cccn4)C3)n2)c(OC)c1", "INHIBITION": -18}, {"smiles": "Cc1cc(-c2cnc(N(C)C)nc2C2CCCCN2C(=O)C2CC2)on1", "note": "(centres undefined)", "INHIBITION": -11.59}, {"smiles": "CC(Oc1cc(Cl)cc(Cl)c1)C(=O)NCCS(N)(=O)=O", "note": "(centres undefined)", "INHIBITION": 34.7}, {"smiles": "Cc1cc(C)cc(-n2ncc3c2CCCC3N)c1", "note": "(centres undefined)", "INHIBITION": 37.9}, {"smiles": "CCOCC1CN(c2ccncn2)Cc2cnn(CC)c21", "note": "(centres undefined)", "INHIBITION": 5.67}, {"smiles": "COCCN1CCN(S(C)(=O)=O)Cc2cccnc21", "INHIBITION": -0.284}, {"smiles": "COc1cccc(COCC(=O)N2CCCC(n3cncn3)C2)c1", "note": "(centres undefined)", "INHIBITION": -24.2}, {"smiles": "Cn1ccc(CN2CCC(Cc3ccccc3)CC2)cc1=O", "INHIBITION": -0.219}, {"smiles": "CC(=O)c1cc(CN2C[C@@H](N(C)C)[C@H](C(C)C)C2)cs1", "INHIBITION": 13.7}, {"smiles": "O=C(Cn1c(=O)n(Cc2ccco2)c2ncccc21)NC1CCCCC1", "INHIBITION": 53.5}, {"smiles": "CCCn1ncc(C(=O)N(C)Cc2cc(C3CC3)[nH]n2)c1C", "INHIBITION": 40.6}, {"smiles": "COCc1cc(N(C)Cc2ccccn2)nc(C(C)(C)C)n1", "INHIBITION": 27.7}, {"smiles": "COCCNCc1cc2c(C)cc(C)cc2n2c(=O)n(C)nc12", "INHIBITION": 48.6}, {"smiles": "COCCNCC1(O)CCCN(Cc2ccc(F)c(F)c2)C1=O", "note": "(centres undefined)", "INHIBITION": 6.65}, {"smiles": "O=c1[nH]nc2nc(N3CCSCC3)ccn12", "INHIBITION": 9.96}, {"smiles": "O=S(=O)(NC1CCCCC12OCCO2)c1cc(F)cc(F)c1", "note": "(centres undefined)", "INHIBITION": 6.83}, {"smiles": "CN1CC(=O)N(c2ccccc2)CC12CCN(C(=O)c1ccnnc1)C2", "note": "(centres undefined)", "INHIBITION": -7.29}, {"smiles": "NC(=O)N1CC2(CCNCC2)c2cc(Cl)ccc21", "INHIBITION": 19.1}, {"smiles": "CC(C)[C@@H]1CN(c2ccc(C(F)(F)F)cn2)C[C@H]1NS(C)(=O)=O", "INHIBITION": 26.4}, {"smiles": "Nc1cc(C(=O)NCC2CCN(CCc3ccccc3)C2)ccn1", "note": "(centres undefined)", "INHIBITION": 37.2}, {"smiles": "CC(=O)N1CCN(C(=O)NCc2ccccc2Cn2cncn2)CC1", "INHIBITION": -56.4}, {"smiles": "CCC(CC)C(=O)N1CCCc2c(cnn2C)C1", "INHIBITION": 31.9}, {"smiles": "CCN1CC(CN(C)Cc2nc(-c3ccoc3)oc2C)CC1=O", "note": "(centres undefined)", "INHIBITION": 39.6}]}]}
